Shown are actives, neighbours in structure and some others; about 6.5% of the full set was active somewhere.
NADH enzymes: inhibition of NAD/NADH coupling enzymes, library profiling; coupled PK/LDH NADH assays, four targets; IC50, µM (doses to about 10 µM), for inactives: at the highest dose inhibition; actives 0.02% (n = 65,000); AID 774;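 active means single-dose screening hits from any of four coupled enzyme assays that gave an IC50 when retested across doses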;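 further: the DPM-DC format reads NADH fluorescence rather than 340 nm absorbance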
Autofluor 339: intrinsic fluorescence of library compounds, ex339/em460 – biochemical, MLSMR library, data from DPM-DC assay, artefact control, profiling panel; compound autofluorescence, ex339/em460 nm, NADH buffer; hits give high values; 1 = no-compound wells, NADH background; fluorescence fold increase at 10 µM; actives 5.5% (n = 65,000);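 active means at 10 µM, mean starting fluorescence two-fold or more over control wells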;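 further: signal is the first read of a kinetic run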
Spn PMK inh: inhibitors of Streptococcus pneumoniae phosphomevalonate kinase; purified PMK, PK/LDH-coupled NADH absorbance 340 nm; inhibition, % at 10 µM; actives 0.49% (n = 65,000);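 active means top-ranked compounds by inhibition in the single 10 µM screen, taking a fixed number of the strongest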;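 further: 0% = full reaction with DMSO carrier and 100% = background rate without enzyme reaction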
Spn DPM-DC inh: blocks S. pneumoniae diphosphomevalonate decarboxylase. purified DPM-DC, PK/LDH coupled NADH fluorescence. calls only at 10 µM. actives 0.49% (n = 65,000);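 active means the 320 compounds with the highest percent inhibition in the single-dose primary screen, excluding strongly autofluorescent ones, cut at about 32% in these data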;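 further: kinetic rate of NADH fluorescence loss reporting ADP formed by the decarboxylase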
A340 absorber: compounds absorbing at 340 nm | 65,000 tested, under 10 active | fold change at 10 µM | compound absorbance at 340 nm, fold over control;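 active means at 10 µM dose, initial 340 nm absorbance at least 2 fold that of control wells; inactive means change under 2 fold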;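 further: initial absorbance extrapolated from kinetic A340 decline of NADH oxidation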
Spn MK inh: inhibitors of Streptococcus pneumoniae mevalonate kinase | inhibition, % at 10 µM | actives 0.48% (n = 65,000) | purified MK, PK/LDH-coupled NADH absorbance 340 nm | AID 555;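 active means ranked among the strongest by inhibition in the single 10 µM screen, a fixed top-ranked set picked for dose follow-up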
The depositor's hits bear a star; i = inactive; · = no result shown; + = active, no number.

SMILES | NADH enzymes | Autofluor 339 | Spn PMK inh | Spn DPM-DC inh | A340 absorber | Spn MK inh
O=C(CCc1nc2ccccc2c(=O)[nH]1)OCC(=O)N1CCN(S(=O)(=O)c2ccccc2)CC1 | 9% | 1.1 | 28* | i | 1 | 0
Cc1ccc(-c2cc(C(=O)N3CCOCC3)c3ccccc3n2)cc1 | 1% | 2.1* | 1 | · | 1.1 | 0
COc1ccccc1N1CCN(CC(O)COc2ccc3c(C)cc(=O)oc3c2)CC1 (centres undefined) | 6% | 1.8 | 0 | i | 1.1 | 3
Cc1nonc1NC(=O)Nc1cccnc1 | 5% | 1.1 | 10 | i | 0.99 | 4
CSc1nnc(NC(=O)C2CCCCC2)s1 | 8% | 1.1 | · | i | 1 | 3
COC(=O)c1cc(OC)c(OC)cc1NC(=O)c1ccoc1C | 4% | 3.3* | 5 | · | 1.1 | 3
C/C(=N\O)c1ccc2c3ccccc3n(C)c2c1 | 10% | 2.7* | 1 | i | 1 | 11
CCC(=O)Nc1ccc2c(c1)C(=O)N(C1CCCCC1)C2=O | 4% | 3.9* | 7 | · | 1.1 | 1
CC(=O)Nc1nc2ccccc2n1CCN1CCOCC1 | 9% | 1.1 | 7 | i | 1 | 9
Cn1c(C(=O)NCCCN2CCCC2=O)cc2c(=O)n3ccccc3nc21 | 11% | 4.9* | 12 | · | 1.1 | 9
CCOC(=O)c1c(NC(=O)CSc2nnnn2C)sc(C)c1-c1ccc(C)cc1 | 2% | 1.1 | 6 | i | 1 | 0
CCOC(=O)c1c(-c2ccc(C)s2)csc1NC(=O)c1ccco1 | 4% | 3.5* | 4 | i | 1.1 | 0
COc1ccccc1C(=O)N1CCN(c2nc3cc(C)c(C)cc3cc2C#N)CC1 | 10% | 2.8* | 9 | i | 1 | 7
NC(=O)c1c(NC(=O)c2cc3ccccc3o2)sc2c1CCC2 | 5% | 2.1* | 9 | · | 1.1 | 0
COc1ccccc1CC(=O)N1CCN(c2cccc(C(F)(F)F)c2)CC1 | 10% | 1.1 | 9 | i | 1 | 11
COC(=O)c1oc2ccc(Br)cc2c1NC(=O)c1ccccc1 | 12% | 3.2* | 10 | i | 1.1 | 5
O=c1cc(-c2ccncc2)oc2ccccc12 | 2% | 1.1 | 0 | i | 1.1 | 6
CCCN1Cc2cccc(C(=O)Nc3ccc(N4CCN(CC)CC4)cc3)c2C1=O | 8% | 1.1 | 20 | i | 1 | 3
Cc1cc(=O)oc2cc3c(cc12)OCCO3 | 2% | 3.6* | 0 | · | 1.1 | 4
COc1ccc(-n2c(=O)c3c4c(sc3n(CC(=O)NCc3ccco3)c2=O)CCC4)c(OC)c1 | 22% | 1.1 | 3 | i | 1 | 63*
CC1=C(C#N)C(c2cccnc2)C2=C(CC(C)(C)CC2=O)N1 (centres undefined) | 11% | 2.1* | 14 | · | 1.1 | 7
O=C(O)c1cc(Cl)c2ccccc2c1O | 8% | 3.8* | 4 | · | 1.1 | 12
O=C(OCc1cc(Cl)ccc1OC(F)F)c1cc(S(=O)(=O)O)ccc1O | 6% | 2.1* | 11 | · | 1 | 0
O=C(CCc1nc(-c2ccccc2F)no1)NCCN1CCc2ccccc2C1 | 26% | 0.39 | 14 | + | 1 | 0
Cc1ccc(S(=O)(=O)n2nc(-c3ccc(Cl)cc3)nc2NCc2ccco2)cc1 | 0% | 1.2 | 1 | i | 1 | 0
SMILES | NADH enzymes | Autofluor 339 | Spn PMK inh | Spn DPM-DC inh | A340 absorber | Spn MK inh
COc1ccccc1NC(=O)NCCN1C(=O)C2C3C=CC(C3)C2C1=O (centres undefined) | 2% | 1 | 7 | i | 1.1 | 0
COC(=O)Cc1c(C)c2ccc(OCC(=O)N3CCOCC3)cc2oc1=O | 1% | 2.9* | 3 | · | 1.1 | 2
COc1cc(C2Nc3ccc4ncccc4c3C3=C2C(=O)CCC3)ccc1O (centres undefined) | 12% | 1.2 | 19 | i | 1.1 | 5
N=c1c(S(=O)(=O)c2ccccc2)cc2c(=O)n3ccccc3nc2n1CC1CCCO1 (centres undefined) | 10% | 3.1* | 4 | i | 1 | 6
COC(=O)c1ccccc1NC(=O)n1cc(C)cn1 | 4% | 3.6* | 0 | · | 1.1 | 8
Cc1cc(C)n(-c2ccc(C(=O)Nc3nnc(C4CC4)s3)cc2)n1 | 8% | 0.94 | 15 | i | 1.1 | 1
CCOc1ccc2nc(NC(=O)C3CCN(c4cnccn4)CC3)sc2c1 | 10% | 2.6* | 11 | i | 1 | 0
CCCn1cnc2c(c1=O)c1nc3ccccc3nc1n2Cc1ccccc1OC | 3% | 1.1 | 13 | i | 1 | 4
Cc1cc(C)cc(-n2nnc(C(=O)NCc3ccccc3Cl)c2N)c1 | 5% | 1.1 | 10 | i | 0.98 | 4
CC1(C)Oc2ccc3ccc(=O)oc3c2-c2cnoc21 | 8% | 2.2* | 10 | · | 1.1 | 5
CCCCC(=O)Nc1cccc(-c2nc3ncccc3o2)c1 | 17% | 2.3* | 14 | i | 1 | 11
N=c1c(C(=O)NC2CCCC2)cc2c(=O)n3ccccc3nc2n1CCN1CCOCC1 | 5% | 1.9 | 0 | · | 1.1 | 10
O=C(O)Cn1c(-c2ccccc2)nc2ccccc21 | 8% | 1 | 15 | i | 1 | 9
Cc1ccc2[nH]c(=O)c(CN(Cc3ccccc3Cl)C(=O)N3CCOCC3)cc2c1 | 9% | 1.6 | 10 | i | 1.1 | 12
CC(C)c1nnc(NC(=O)CC(=O)Nc2ccccc2C(=O)O)s1 | 5% | 1.1 | 8 | i | 1 | 7
CCCC(=O)Nc1ccc(N2CCN(C(=O)CCC)CC2)cc1 | 14% | 1.1 | 11 | + | 1 | 0
COc1ccc2nc3c(cc2c1)c(NC(=O)C1CCCO1)nn3CC(C)C (centres undefined) | 8% | 3.7* | 7 | · | 1 | 9
COc1ccc(OC)c(C2=NO[C@@H]3C(=O)N(c4cc(Cl)ccc4OC)C(=O)[C@H]23)c1 | 11% | 2* | 14 | i | 1.1 | 7
CC1CCN(C(=O)CSc2ccc3nnc(-c4ccccc4)n3n2)CC1 | 5% | 2.2* | 7 | i | 0.99 | 5
Cc1ccc2cc(C(c3nnnn3CC3CCCO3)N3CCc4ccccc4C3)c(=O)[nH]c2c1 (centres undefined) | 3% | 1.3 | 8 | i | 1 | 5
CC(=O)Nc1sc2c(c1C#N)CCCCC2 | 3% | 1 | 15 | i | 0.99 | 10
N#Cc1sc2nc3c(c(-c4cccnc4)c2c1N)CCC3 | 8% | 1.2 | 7 | i | 1.1 | 7

Screens deposited in PubChem by SRMLSC.
